# Hit rate of the full screen: of about 2,700 compounds, about 160 (5.9%) showed an effect of 50% or more. Shown is part of a subset that was picked to be rich in strong results.
# Target: Nonstructural protein 3 (Zika virus) (UniProt A0A024AXB9)
# [1] = PRVABC59, Concentration 50.0 uM, Number of replicates 1.0
# [2] = PRVABC59, Concentration 10.0 uM, Number of replicates 1.0
# Sequence of Nonstructural protein 3 (Zika virus) (A0A024AXB9 as listed by the source): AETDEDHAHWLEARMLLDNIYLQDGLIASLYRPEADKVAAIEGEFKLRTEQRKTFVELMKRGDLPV
structure (smiles),measurement,setting,value
COC(=O)c1csc2cc(C(=O)N3CCCc4cc(CCN)ccc43)[nH]c12,inhibition,"PRVABC59, Concentration 49.5 uM, Number of replicates 2.0, Standard deviation 0.9658024514724747 %",6.59%
same,inhibition,"PRVABC59, Concentration 99.01 uM, Number of replicates 2.0, Standard deviation 0.02626726469114151 %",17.1%
same,inhibition,"PRVABC59, Concentration 198.0 uM, Number of replicates 2.0, Standard deviation 0.028287616021359725 %",35.6%
c1ccc2c([C@H]3CCN(C[C@H]4CCOC4)C3)c[nH]c2c1,inhibition,"PRVABC59, Concentration 49.5 uM, Number of replicates 2.0, Standard deviation 3.5400839111105795 %",4.89%
same,inhibition,"PRVABC59, Concentration 99.01 uM, Number of replicates 2.0, Standard deviation 2.681337995191051 %",11.3%
same,inhibition,"PRVABC59, Concentration 198.0 uM, Number of replicates 2.0, Standard deviation 1.591884445207739 %",20.9%
CS(=O)(=O)c1ccc(N2CCNCC2)cc1NC(=O)c1cccc2ncccc12,inhibition,"PRVABC59, Concentration 49.5 uM, Number of replicates 2.0, Standard deviation 1.82855821855933 %",11.9%
same,inhibition,"PRVABC59, Concentration 99.01 uM, Number of replicates 2.0, Standard deviation 4.882597086209548 %",19.4%
same,inhibition,"PRVABC59, Concentration 198.0 uM, Number of replicates 2.0, Standard deviation 6.745947359627227 %",12.5%
CCn1ccnc(N2CC[C@@H](CC(N)=O)C2)c1=O,inhibition,"PRVABC59, Concentration 49.5 uM, Number of replicates 2.0, Standard deviation 2.578637589312797 %",7.29%
same,inhibition,"PRVABC59, Concentration 99.01 uM, Number of replicates 2.0, Standard deviation 2.4095461189610305 %",15.8%
same,inhibition,"PRVABC59, Concentration 198.0 uM, Number of replicates 2.0, Standard deviation 1.1815224976183896 %",30.8%
Cc1cnccc1NC(=O)c1cccn(C[C@@H]2CCNC2)c1=O,inhibition,"PRVABC59, Concentration 49.5 uM, Number of replicates 2.0, Standard deviation 1.3483593644559142 %",2.86%
same,inhibition,"PRVABC59, Concentration 99.01 uM, Number of replicates 2.0, Standard deviation 1.4355155911348652 %",4.88%
same,inhibition,"PRVABC59, Concentration 198.0 uM, Number of replicates 2.0, Standard deviation 0.7536456684870648 %",8.2%
CNC(=O)c1cc(C#N)ccc1NS(=O)(=O)c1ccc(Oc2ccccc2Cl)cc1,inhibition,"PRVABC59, Concentration 49.5 uM, Number of replicates 2.0, Standard deviation 1.5671297466159566 %",15.1%
same,inhibition,"PRVABC59, Concentration 99.01 uM, Number of replicates 2.0, Standard deviation 1.4439402403900108 %",25.1%
same,inhibition,"PRVABC59, Concentration 198.0 uM, Number of replicates 2.0, Standard deviation 0.43015410765006534 %",58.3%
CNC(=O)c1cc(Cl)ccc1NS(=O)(=O)c1ccc(Oc2ccccc2Cl)cc1,inhibition,"PRVABC59, Concentration 49.5 uM, Number of replicates 2.0, Standard deviation 4.182044982903414 %",16.8%
same,inhibition,"PRVABC59, Concentration 99.01 uM, Number of replicates 2.0, Standard deviation 0.7456984587318506 %",44.5%
same,inhibition,"PRVABC59, Concentration 198.0 uM, Number of replicates 2.0, Standard deviation 0.5270959053225787 %",31.5%
CNC(=O)c1cc(Cl)c(F)cc1NS(=O)(=O)c1ccc(Oc2ccccc2Cl)cc1,inhibition,"PRVABC59, Concentration 49.5 uM, Number of replicates 2.0, Standard deviation 0.22897404989083275 %",53.5%
same,inhibition,"PRVABC59, Concentration 99.01 uM, Number of replicates 2.0, Standard deviation 0.1399302344544729 %",88.1%
same,inhibition,"PRVABC59, Concentration 198.0 uM, Number of replicates 2.0, Standard deviation 0.21988651500230783 %",90.5%
CCc1ccc(NS(=O)(=O)c2ccc(Oc3ccccc3Cl)cc2)c(C(=O)NC)c1,inhibition,"PRVABC59, Concentration 49.5 uM, Number of replicates 2.0, Standard deviation 1.2139175769082269 %",14.3%
same,inhibition,"PRVABC59, Concentration 99.01 uM, Number of replicates 2.0, Standard deviation 1.880844587297581 %",19.5%
same,inhibition,"PRVABC59, Concentration 198.0 uM, Number of replicates 2.0, Standard deviation 1.9898788215700518 %",28.9%
CNC(=O)c1cc(Cl)c(OC)cc1NS(=O)(=O)c1ccc(Oc2ccccc2Cl)cc1,inhibition,"PRVABC59, Concentration 49.5 uM, Number of replicates 2.0, Standard deviation 2.6404535290867552 %",34.2%
same,inhibition,"PRVABC59, Concentration 99.01 uM, Number of replicates 2.0, Standard deviation 0.459760751442422 %",79.4%
same,inhibition,"PRVABC59, Concentration 198.0 uM, Number of replicates 2.0, Standard deviation 0.11085228072983687 %",89.8%
CNC(=O)c1cc(Cl)ccc1NS(=O)(=O)c1cccc(Oc2ccccc2)c1,inhibition,"PRVABC59, Concentration 49.5 uM, Number of replicates 2.0, Standard deviation 3.0665234385287206 %",9.77%
same,inhibition,"PRVABC59, Concentration 99.01 uM, Number of replicates 2.0, Standard deviation 2.7531252049731103 %",15.8%
same,inhibition,"PRVABC59, Concentration 198.0 uM, Number of replicates 2.0, Standard deviation 3.162284112918565 %",28.1%
O=S(=O)(Nc1ccc(Cl)cc1)c1ccc(Oc2ccccc2Cl)cc1,inhibition,"PRVABC59, Concentration 49.5 uM, Number of replicates 2.0, Standard deviation 0.5562375850821631 %",7.5%
same,inhibition,"PRVABC59, Concentration 99.01 uM, Number of replicates 2.0, Standard deviation 0.1909474772903637 %",13.8%
same,inhibition,"PRVABC59, Concentration 198.0 uM, Number of replicates 2.0, Standard deviation 0.9464347944699606 %",26.1%
Cc1cc(NS(=O)(=O)c2ccc(Oc3ccccc3Cl)cc2)c(C(=O)NCC(F)(F)F)cc1F,inhibition,"PRVABC59, Concentration 49.5 uM, Number of replicates 2.0, Standard deviation 1.109661109382951 %",38%
same,inhibition,"PRVABC59, Concentration 99.01 uM, Number of replicates 2.0, Standard deviation 0.5262974754243883 %",43.1%
same,inhibition,"PRVABC59, Concentration 198.0 uM, Number of replicates 2.0, Standard deviation 0.754567504357695 %",32.6%
NC(=O)c1ccccc1NS(=O)(=O)c1ccc(Oc2ccccc2Cl)cc1,inhibition,"PRVABC59, Concentration 49.5 uM, Number of replicates 2.0, Standard deviation 0.8239548725855442 %",-1.32%
same,inhibition,"PRVABC59, Concentration 99.01 uM, Number of replicates 2.0, Standard deviation 0.884539787208196 %",2%
same,inhibition,"PRVABC59, Concentration 198.0 uM, Number of replicates 2.0, Standard deviation 0.6321029239261367 %",31.5%
O=Cc1ccc(N2CCC(C(=O)N3CCC(N4CCc5ccccc5C4)CC3)CC2)cc1,inhibition,[1],31.7%
NS(=O)(=O)c1nc(C(=O)N2CCc3c(CO)cccc32)n2ccccc12,inhibition,"PRVABC59, Concentration 49.5 uM, Number of replicates 2.0, Standard deviation 0.7415262579040602 %",14.9%
same,inhibition,"PRVABC59, Concentration 99.01 uM, Number of replicates 2.0, Standard deviation 0.42632784815485236 %",16%
same,inhibition,"PRVABC59, Concentration 198.0 uM, Number of replicates 2.0, Standard deviation 0.11314911538628655 %",22.8%
O=Cc1ccc(N2CCC(C(=O)NCc3cccc(-c4ccccc4)c3)CC2)cc1,inhibition,[2],66.7%
O=Cc1ccc(N2CCC(C(=O)NCCC3CCN(Cc4ccccc4)CC3)CC2)cc1,inhibition,[1],36.7%
O=Cc1ccc(N2CCC(C(=O)Nc3ccc(Br)cc3O)CC2)cc1,inhibition,[1],36.5%
O=Cc1ccc(N2CCC(C(=O)NCCc3ccccc3[N+](=O)[O-])CC2)cc1,inhibition,[1],31.8%
O=Cc1ccc(N2CCC(C(=O)Nc3ncc(Br)cc3O)CC2)cc1,inhibition,[1],63.3%
O=Cc1ccc(N2CCC(C(=O)NCCc3ccc(O)c(O)c3)CC2)cc1,inhibition,[1],48.5%
O=Cc1ccc(N2CCC(C(=O)NC[C@H](O)c3ccc(O)c(O)c3)CC2)cc1,inhibition,[1],37%
CC1CCN(CCCCNC(=O)C2CCN(c3ccc(C=O)cc3)CC2)CC1,inhibition,[1],38.3%
O=Cc1ccc(N2CCC(C(=O)NCCN3CCc4ccccc43)CC2)cc1,inhibition,[1],67.9%
CC(=O)Nc1cccc(CNC(=O)C2CCN(c3ccc(C=O)cc3)CC2)c1,inhibition,[2],37.6%
O=Cc1ccc(N2CCC(C(=O)Nc3cccc(Br)n3)CC2)cc1,inhibition,[1],69.5%
